In ChEMBL document CHEMBL3988442, “University of Dundee, Small-Polar-MMV Screening Library” (2021):
In all, about 48,000 compounds went through this assay and about 13,000 (27%) showed an effect of 50% or more. Some of the results follow.

tested on: Wolbachia pipientis; test: Anti-Wolbachia Cell-Based Screen; format: functional; parameters: scale not given: in the data most compounds retested in dose-response had high values; settings: 5 µM

**Q.** With `CC(C)CN1CCc2[nH]cnc2C12CCN(C(=O)c1ccc[nH]1)CC2` as the compound, how does the “Percent Effect” value read?
**A.** 3.052%

**Q.** For `CCCC(C)C(=O)N1CCC(c2cc(N3CCOCC3)nc(C)n2)CC1` (stereo not drawn), which “Percent Effect” value is on record?
**A.** 8.426%

**Q.** `Cc1cc(N2CCC3(CCC(=O)N(CC4CC4)C3)CC2)nc(N)n1` was tested. Which “Percent Effect” value did it give?
**A.** -10.67%

**Q.** With `N#Cc1ccc(CN2CCCC3(Cc4ccccc4CNC3=O)C2)cc1` (stereo not drawn) as the compound, how does the “Percent Effect” value read?
**A.** 129.6%

**Q.** Which “Percent Effect” value does the source give for `Cc1noc(C)c1CN1CCCC1C(=O)OCc1ccccc1` (stereo not drawn) here?
**A.** 4.096%

**Q.** Which “Percent Effect” value does the source give for `CN(C)C(=O)c1cc(-c2cnc(N)nc2)nc2cc(F)ccc12` here?
**A.** 2.349%

**Q.** Which “Percent Effect” value does the source give for `Cc1cccc(NC(=O)Cn2ncc(SCC(N)=O)c(Cl)c2=O)c1C` here?
**A.** -8.805%

**Q.** With `Cc1noc(C2CCCN2C(=O)C2CCC2)n1` (stereo not drawn) as the compound, how does the “Percent Effect” value read?
**A.** 124.3%

**Q.** With `CCC(C)Oc1ccc(CNCCc2c[nH]cn2)cc1Cl` (stereo not drawn) as the compound, how does the “Percent Effect” value read?
**A.** 95.83%

**Q.** `CCc1ncncc1C(=O)NCCNS(=O)(=O)c1ccccc1` was tested. Which “Percent Effect” value did it give?
**A.** 12.25%

**Q.** `OCC1CCCCN1c1ccc(-c2nc(-c3ccccc3F)no2)cn1` (stereo not drawn) was tested. Which “Percent Effect” value did it give?
**A.** 1.745%

**Q.** How did the “Percent Effect” value turn out when `Nc1ncncc1-c1noc([C@@H]2CCCN2CCCc2ccccc2)n1` was run?
**A.** 5.428%

**Q.** Which “Percent Effect” value does the source give for `COc1ccc(-n2nc(C)c(C(C)=O)c2C)cc1C(N)=O` here?
**A.** 0.6017%

**Q.** Which “Percent Effect” value does the source give for `O=C(Nc1ccccc1OCC(F)F)N[C@@H]1C=C[C@H](CO)C1` here?
**A.** -12.74%

**Q.** How did the “Percent Effect” value turn out when `CCOc1c(Cl)cccc1NS(=O)(=O)c1cc(C)c(C(=O)O)s1` was run?
**A.** -12.6%

**Q.** `CN(C)C1CCN(c2cc(-c3ccccc3)nc3ccnn23)C1` (stereo not drawn) was tested. Which “Percent Effect” value did it give?
**A.** -6.733%

**Q.** With `CNc1cccc(C2CCCN(C(=O)c3cscn3)C2)n1` (stereo not drawn) as the compound, how does the “Percent Effect” value read?
**A.** 98.56%

**Q.** Which “Percent Effect” value does the source give for `Cc1ccc2occ(CN3CCN(c4ncccn4)CC3)c(=O)c2c1` here?
**A.** -23.78%

**Q.** How did the “Percent Effect” value turn out when `COc1ccc(-n2cnnc2CC2CCNCC2)cc1` was run?
**A.** -7.776%

**Q.** Which “Percent Effect” value does the source give for `COc1cc(OC)cc(-c2noc(CN)n2)c1` here?
**A.** -5.186%

**Q.** With `CCCn1ncc(C(=O)NC2CCN(CC3CCCO3)CC2)c1C` (stereo not drawn) as the compound, how does the “Percent Effect” value read?
**A.** 2.131%

**Q.** With `O=C1Nc2ccccc2/C1=C1\CCCCN1` as the compound, how does the “Percent Effect” value read?
**A.** 114.3%

**Q.** How did the “Percent Effect” value turn out when `O=C1NC[C@@]2(C(=O)O)CN(Cc3cccc(OC4CCCC4)c3)C[C@@H]12` was run?
**A.** -26.72%

**Q.** Which “Percent Effect” value does the source give for `N#CCCN1CCN(S(=O)(=O)c2ccc(Cl)s2)CC1` here?
**A.** 101.8%

**Q.** With `Cn1ccnc1SCCNC(=O)CC1CCc2ccccc21` (stereo not drawn) as the compound, how does the “Percent Effect” value read?
**A.** -4.259%

**Q.** Which “Percent Effect” value does the source give for `CNC(=O)NCC(=O)Nc1ccccc1N1CCc2ccccc21` here?
**A.** -5.269%

**Q.** With `CNC(=O)c1cc2c(nc1NCC(C)C)CCN(CCOC)CC2.O=C(O)C(F)(F)F.O=C(O)C(F)(F)F` as the compound, how does the “Percent Effect” value read?
**A.** 1.626%

**Q.** With `O=C(C1CC1)N1CCCN(c2ncnc3c2CCNCC3)CC1` as the compound, how does the “Percent Effect” value read?
**A.** -5.367%

**Q.** With `CC(C)=CCN1CCN(CCCOc2ccccc2)[C@H]2CS(=O)(=O)C[C@H]21` as the compound, how does the “Percent Effect” value read?
**A.** -8.839%

**Q.** `CN(CCC#N)C(=O)Cc1csc(-c2ncccn2)n1` was tested. Which “Percent Effect” value did it give?
**A.** 2.424%

**Q.** How did the “Percent Effect” value turn out when `COc1cc(C(=O)N2CCC(Nc3cccnc3)CC2)ccc1C` was run?
**A.** 66.95%

**Q.** How did the “Percent Effect” value turn out when `CC(C)(C)c1cc(=O)[nH]c(-c2ccccc2CN2CCC[C@@H](O)C2)n1` was run?
**A.** -11.42%

**Q.** `CC(=O)NCC(=O)NCC1Cn2nnc(-c3cccc(F)c3)c2CO1` (stereo not drawn) was tested. Which “Percent Effect” value did it give?
**A.** -8.609%

**Q.** `Cn1ccnc1CN1CCC2(CCC(=O)N2CCN2CCCC2)CC1.O=C(O)C(F)(F)F.O=C(O)C(F)(F)F` was tested. Which “Percent Effect” value did it give?
**A.** 107.9%

**Q.** How did the “Percent Effect” value turn out when `COCCNc1nc2c(c(NCc3ccncc3)n1)CCNCC2` was run?
**A.** 24.23%

**Q.** How did the “Percent Effect” value turn out when `Cl.NC(=O)C1CN(c2ccc(F)cc2)CCN1` (stereo not drawn) was run?
**A.** 113.5%

**Q.** With `CC(=O)NCc1cccc(-n2ccnc2-c2cccc(C(=O)O)c2)c1` as the compound, how does the “Percent Effect” value read?
**A.** -20.57%

**Q.** Which “Percent Effect” value does the source give for `O=C(NCc1c(F)cccc1Cl)c1cc(CN2CCCC(O)C2)on1` (stereo not drawn) here?
**A.** -0.1537%

**Q.** Which “Percent Effect” value does the source give for `Cc1cc(C)c(S(=O)(=O)Nc2c(C)nc(N3CCCC3)nc2C)cc1C` here?
**A.** 12.58%

**Q.** Which “Percent Effect” value does the source give for `CCc1[nH]n(C)c(=N)c1-c1ccc2c(c1)OCO2` here?
**A.** -3.293%

**Q.** How did the “Percent Effect” value turn out when `CCCN(CC(=O)NC)C(=O)c1ccc(-c2nc(C)cs2)cc1` was run?
**A.** 92.57%

**Q.** With `CN1CCC2(CCN(C(=O)c3ccccc3)CC2)C1` as the compound, how does the “Percent Effect” value read?
**A.** -23.98%

**Q.** For `CCOCc1ccc(NCc2cnc(N3CCN(C)CC3)nc2)cc1`, which “Percent Effect” value is on record?
**A.** 18.94%

**Q.** `CCC[C@H]1CN(CCS(C)(=O)=O)C[C@@H]1NC(=O)c1ccn(C)n1` was tested. Which “Percent Effect” value did it give?
**A.** -3.531%

**Q.** How did the “Percent Effect” value turn out when `O=C(NCc1cccs1)NCC(O)c1ccoc1` (stereo not drawn) was run?
**A.** 136.2%

**Q.** How did the “Percent Effect” value turn out when `COC(=O)N1CC(C)=C(C)CN1C(=O)Nc1ccc(Cl)cc1` was run?
**A.** 87.33%

**Q.** How did the “Percent Effect” value turn out when `OC(CN(Cc1ccccc1)Cc1ccccn1)c1cccs1` (stereo not drawn) was run?
**A.** -16.67%

**Q.** `Cc1noc(C)c1CN1CCC(NC(=O)OC(C)(C)C)CC1` was tested. Which “Percent Effect” value did it give?
**A.** -1.462%

**Q.** With `Cc1nc(CNC(=O)NCCc2ccc(N(C)C)cc2)cs1` as the compound, how does the “Percent Effect” value read?
**A.** 2.73%

**Q.** With `CC(C)c1ncc(S(C)(=O)=O)c(C2CCCNC2)n1` (stereo not drawn) as the compound, how does the “Percent Effect” value read?
**A.** 16.25%

**Q.** For `Fc1ccc(-c2nc(CN3CCOC(Cn4cccn4)C3)co2)cc1` (stereo not drawn), which “Percent Effect” value is on record?
**A.** 92.05%

**Q.** `CCOCCn1nc(C)cc1C(=O)N1CCCC[C@H](N(C)C)C1` was tested. Which “Percent Effect” value did it give?
**A.** -3.082%

**Q.** `CN1CC2(CCCN(Cc3cccc(CCN)c3)C2)OC1=O` (stereo not drawn) was tested. Which “Percent Effect” value did it give?
**A.** 105.3%
